“And” between values parts separate entries of the source, which are not always exact repeats. Identical values can stand only once. Among all 5,500 compounds or so, about 2,000 (36%) were called active. About 18% were inconclusive and are not listed. No stated cut-off is given here; in the data, active means normalized growth mostly below about 0.91 (no sharp cut-off); inconclusive means no clear call, values can overlap the other calls; inactive means mostly above about 0.92. The list shows a part of the results.
Assay: chemical genetic growth profiling, strain panel (AID 1159580);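 further: tested at 20 µM; growth read once vehicle control cultures reached saturation at 30 °C; 1 = growth at the plate median or of vehicle wells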
Conditions: growth OD
[1] = S. cerevisiae deletion strains, locus YBR021W, strain FUR4, stronger effect = lower value
[2] = S. cerevisiae deletion strains, locus YBR229C, strain ROT2, stronger effect = lower value
[3] = S. cerevisiae deletion strains, locus YCL029C, strain bik1, stronger effect = lower value
[4] = S. cerevisiae deletion strains, locus YDL035C, strain GPR1, stronger effect = lower value
[5] = S. cerevisiae deletion strains, locus YDL074C, strain BRE1, stronger effect = lower value
[6] = S. cerevisiae deletion strains, locus YDL101C, strain DUN1, stronger effect = lower value
[7] = S. cerevisiae deletion strains, locus YDL185W, strain tfp1, stronger effect = lower value
[8] = S. cerevisiae deletion strains, locus YDL192W, strain arf1, stronger effect = lower value
[9] = S. cerevisiae deletion strains, locus YDR101C, strain arx1, stronger effect = lower value
[10] = S. cerevisiae deletion strains, locus YDR162C, strain NBP2, stronger effect = lower value
[11] = S. cerevisiae deletion strains, locus YDR318W, strain mcm21, stronger effect = lower value
[12] = S. cerevisiae deletion strains, locus YDR388W, stronger effect = lower value
[13] = S. cerevisiae deletion strains, locus YDR502C, strain sam2, stronger effect = lower value
[14] = S. cerevisiae deletion strains, locus YEL061C, strain CIN8, stronger effect = lower value
[15] = S. cerevisiae deletion strains, locus YER110C, stronger effect = lower value
[16] = S. cerevisiae deletion strains, locus YER155C, strain BEM2, stronger effect = lower value
[17] = S. cerevisiae deletion strains, locus YER167W, strain BCK2, stronger effect = lower value
[18] = S. cerevisiae deletion strains, locus YGL078C, strain dbp3, stronger effect = lower value
[19] = S. cerevisiae deletion strains, locus YGL086W, strain mad1, stronger effect = lower value
[20] = S. cerevisiae deletion strains, locus YGL248W, strain PDE1, stronger effect = lower value
[21] = S. cerevisiae deletion strains, locus YGR135W, strain pre9, stronger effect = lower value
[22] = S. cerevisiae deletion strains, locus YGR252W, strain gcn5, stronger effect = lower value
[23] = S. cerevisiae deletion strains, locus YHR030C, strain SLT2, stronger effect = lower value
[24] = S. cerevisiae deletion strains, locus YHR079C, strain IRE1 (second series), stronger effect = lower value
[25] = S. cerevisiae deletion strains, locus YHR094C, strain hxt1, stronger effect = lower value
[26] = S. cerevisiae deletion strains, locus YHR129C, strain ARP1, stronger effect = lower value
[27] = S. cerevisiae deletion strains, locus YHR200W, strain rpn10, stronger effect = lower value
[28] = S. cerevisiae deletion strains, locus YIL066C, strain RNR3, stronger effect = lower value
[29] = S. cerevisiae deletion strains, locus YIL073C, strain SPO22, stronger effect = lower value
[30] = S. cerevisiae deletion strains, locus YIL125W, strain kgd1, stronger effect = lower value
[31] = S. cerevisiae deletion strains, locus YIR030C, strain dcg1, stronger effect = lower value
[32] = S. cerevisiae deletion strains, locus YJL095W, strain BCK1, stronger effect = lower value
[33] = S. cerevisiae deletion strains, locus YJL134W, strain LCB3, stronger effect = lower value
[34] = S. cerevisiae deletion strains, locus YJL168C, strain set2, stronger effect = lower value
[35] = S. cerevisiae deletion strains, locus YJL187C, strain SWE1 (second series), stronger effect = lower value
[36] = S. cerevisiae deletion strains, locus YJR043C, strain POL32, stronger effect = lower value
[37] = S. cerevisiae deletion strains, locus YKL009W, strain mrt4, stronger effect = lower value
[38] = S. cerevisiae deletion strains, locus YKL068W, stronger effect = lower value
[39] = S. cerevisiae deletion strains, locus YKL085W, strain MDH1 (second series), stronger effect = lower value
[40] = S. cerevisiae deletion strains, locus YKL085W, strain MDH1, stronger effect = lower value
[41] = S. cerevisiae deletion strains, locus YKR001C, strain vps1, stronger effect = lower value
[42] = S. cerevisiae deletion strains, locus YLR039C, strain RIC1, stronger effect = lower value
[43] = S. cerevisiae deletion strains, locus YLR058C, strain SHM2, stronger effect = lower value
[44] = S. cerevisiae deletion strains, locus YLR102C, strain apc9, stronger effect = lower value
[45] = S. cerevisiae deletion strains, locus YLR262C, strain YPT6, stronger effect = lower value
[46] = S. cerevisiae deletion strains, locus YLR268W, strain sec22, stronger effect = lower value
[47] = S. cerevisiae deletion strains, locus YLR330W, strain CHS5, stronger effect = lower value
[48] = S. cerevisiae deletion strains, locus YLR342W, strain FKS1 (second series), stronger effect = lower value
[49] = S. cerevisiae deletion strains, locus YLR371W, strain rom2, stronger effect = lower value
[50] = S. cerevisiae deletion strains, locus YLR418C, strain cdc73, stronger effect = lower value
[51] = S. cerevisiae deletion strains, locus YML016C, strain PPZ1, stronger effect = lower value
[52] = S. cerevisiae deletion strains, locus YML032C, strain rad52, stronger effect = lower value
[53] = S. cerevisiae deletion strains, locus YML124C, strain tub3, stronger effect = lower value
[54] = S. cerevisiae deletion strains, locus YMR078C, strain ctf18, stronger effect = lower value
[55] = S. cerevisiae deletion strains, locus YMR223W, strain ubp8, stronger effect = lower value
[56] = S. cerevisiae deletion strains, locus YMR307W, strain GAS1, stronger effect = lower value
[57] = S. cerevisiae deletion strains, locus YNL067W, strain RPL9B, stronger effect = lower value
[58] = S. cerevisiae deletion strains, locus YNL233W, strain BNI4, stronger effect = lower value
[59] = S. cerevisiae deletion strains, locus YNL250W, strain rad50, stronger effect = lower value
[60] = S. cerevisiae deletion strains, locus YNL271C, strain bni1, stronger effect = lower value
[61] = S. cerevisiae deletion strains, locus YNL298W, strain CLA4, stronger effect = lower value
[62] = S. cerevisiae deletion strains, locus YNL307C, strain MCK1, stronger effect = lower value
[63] = S. cerevisiae deletion strains, locus YNR052C, strain pop2, stronger effect = lower value
[64] = S. cerevisiae deletion strains, locus YOL012C, strain htz1
[65] = S. cerevisiae deletion strains, locus YOL147C, strain pex11, stronger effect = lower value
[66] = S. cerevisiae deletion strains, locus YOR061W, strain CKA2, stronger effect = lower value
[67] = S. cerevisiae deletion strains, locus YOR069W, strain VPS5, stronger effect = lower value
[68] = S. cerevisiae deletion strains, locus YOR136W, strain idh2, stronger effect = lower value
[69] = S. cerevisiae deletion strains, locus YOR144C, strain elg1, stronger effect = lower value
[70] = S. cerevisiae deletion strains, locus YOR184W, strain ser1, stronger effect = lower value
[71] = S. cerevisiae deletion strains, locus YOR316C, strain cot1, stronger effect = lower value
[72] = S. cerevisiae deletion strains, locus YPR119W, strain clb2, stronger effect = lower value
[73] = S. cerevisiae deletion strains, locus YPR141C, strain kar3, stronger effect = lower value
[74] = S. cerevisiae deletion strains, locus YPR163C, strain tif3, stronger effect = lower value
[75] = S. cerevisiae deletion strains, locus YPR167C, strain met16, stronger effect = lower value
[76] = S. cerevisiae deletion strains, strain wtn01, stronger effect = lower value

Measured: normalized growth

Oc1cc(O)cc(/C=C/c2ccccc2)c1
inactive: [1] 1.1 | [2] 1 | [3] 0.973 | [4] 1.01 | [5] 0.983 | [6] 0.978 | [7] 0.959 | [8] 0.977 | [9] 1.04 | S. cerevisiae deletion strains, locus YDR150W, strain NUM1, stronger effect = lower value 0.998 | [10] 0.996 | [11] 0.965 | [12] 0.987 | [13] 0.962 | [14] 1 | [15] 0.977 | [16] 0.995 | [17] 1.01 | [18] 0.953 | [19] 0.995 | [20] 0.957 | [21] 0.921 | [22] 0.88 | [23] 1 | [24] 0.976 | [25] 0.987 | [26] 0.99 | [27] 0.981 | [28] 1.01 | [29] 0.963 | [30] 1.01 | [31] 0.983 | [32] 0.961 | [33] 1.01 | [34] 0.974 | [35] 0.966 | [36] 1.03 | [37] 0.964 | [38] 0.994 | [39] 0.994 | [40] 0.994 | [41] 0.987 | [42] 1.03 | [43] 0.996 | [44] 0.992 | [45] 1.02 | [46] 1.02 | [47] 0.993 | [48] 1.07 | [49] 0.933 | [51] 0.998 | [52] 0.993 | [53] 0.982 | [54] 0.984 | [55] 0.977 | [56] 1 | [57] 0.968 | S. cerevisiae deletion strains, locus YNL128W, strain TEP1, stronger effect = lower value 0.977 | S. cerevisiae deletion strains, locus YNL153C, strain GIM3, stronger effect = lower value 0.96 | [58] 0.981 | [59] 0.935 | [60] 0.984 | [61] 1.02 | [62] 0.991 | [63] 0.977 | S. cerevisiae deletion strains, locus YOL006C, strain TOP1, stronger effect = lower value 1.15 | [64] 1.16 | [65] 0.977 | [66] 1.01 | [67] 0.989 | [68] 0.984 | [69] 0.999 | [70] 1.05 | [71] 0.984 | S. cerevisiae deletion strains, locus YPL241C, strain CIN2, stronger effect = lower value 1 | [72] 0.978 | [73] 0.969 | [74] 0.99 | [75] 0.957 | [76] 1 | S. cerevisiae strains, strain wild type, stronger effect = lower value 1.01
active: [50] 0.797

C/C=C/c1ccc(OC)cc1
inactive: [1] 0.987 | [2] 1.01 | [3] 1.02 | [4] 1.01 | [5] 1.03 | [6] 1.03 | [7] 1.01 | [8] 1.01 | [9] 1.02 | [10] 1.02 | [11] 1 | [12] 1 | [13] 0.998 | [14] 1.01 | [15] 1.02 | [16] 1.01 | [17] 1 | [18] 0.999 | [19] 1.02 | [20] 1.01 | [21] 1 | [22] 1.01 | [23] 1.01 and 0.942 | [24] 1.01 | S. cerevisiae deletion strains, locus YHR079C, strain IRE1, stronger effect = lower value 0.948 | [25] 1.01 | [26] 1.01 | [27] 1.01 | [28] 1.01 | [29] 1.03 | [30] 1.01 | [31] 1.02 | [32] 1.03 and 0.941 | [33] 1.01 | [34] 1.01 | [35] 1.03 | [36] 1.01 | S. cerevisiae deletion strains, locus YJR066W, strain TOR1, stronger effect = lower value 0.902 | [37] 1.02 | [38] 1 | [39] 1.01 | [40] 1.01 | S. cerevisiae deletion strains, locus YKL190W, strain CNB1, stronger effect = lower value 1.01 | [41] 0.998 | [42] 1.03 | [43] 1.01 | [44] 1.01 | S. cerevisiae deletion strains, locus YLR113W, strain HOG1, stronger effect = lower value 0.91 | [45] 1.05 | [46] 1.03 | [47] 1.01 | [48] 0.986 | [49] 1.02 | [50] 0.989 | [51] 1.01 | [52] 0.99 | [53] 1.01 | [54] 1.01 | [55] 1.01 | [56] 0.968 | [57] 1.03 | S. cerevisiae deletion strains, locus YNL183C, strain NPR1, stronger effect = lower value 0.904 | [58] 1.02 | [59] 1.02 | [60] 1 | [61] 0.988 | [62] 1 | [63] 1.01 | [64] 0.756 | [65] 1.01 | [66] 1.01 | [67] 1.01 | [68] 1.01 | [69] 1 | [70] 1.01 | S. cerevisiae deletion strains, locus YOR231W, strain MKK1, stronger effect = lower value 0.953 | [71] 1 | S. cerevisiae deletion strains, locus YPL055C, strain LGE1, stronger effect = lower value 1.03 | S. cerevisiae deletion strains, locus YPL256C, strain CLN2, stronger effect = lower value 0.927 | [72] 1.01 | [73] 1.01 | [74] 1 | [75] 1.01 | [76] 1.01
